In PubChem BioAssay:

Each compound was assayed against Albumin (Bos taurus) (UniProt P02769) (assay: compounds binding labelled BSA control protein – biochemical, small-molecule microarray, Alexa647 label, 635/667 nm fluorescence, artefact control for SMM control protein annotation, profiling panel (AID 1118;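 also: score merges 667 nm emission intensity and signal-to-noise per printed compound spot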)). Conditions: BSA-A647 binding, fluorescence 635 nm, higher = more signal.
Chain of Albumin (Bos taurus) (P02769 whole entry, looked up): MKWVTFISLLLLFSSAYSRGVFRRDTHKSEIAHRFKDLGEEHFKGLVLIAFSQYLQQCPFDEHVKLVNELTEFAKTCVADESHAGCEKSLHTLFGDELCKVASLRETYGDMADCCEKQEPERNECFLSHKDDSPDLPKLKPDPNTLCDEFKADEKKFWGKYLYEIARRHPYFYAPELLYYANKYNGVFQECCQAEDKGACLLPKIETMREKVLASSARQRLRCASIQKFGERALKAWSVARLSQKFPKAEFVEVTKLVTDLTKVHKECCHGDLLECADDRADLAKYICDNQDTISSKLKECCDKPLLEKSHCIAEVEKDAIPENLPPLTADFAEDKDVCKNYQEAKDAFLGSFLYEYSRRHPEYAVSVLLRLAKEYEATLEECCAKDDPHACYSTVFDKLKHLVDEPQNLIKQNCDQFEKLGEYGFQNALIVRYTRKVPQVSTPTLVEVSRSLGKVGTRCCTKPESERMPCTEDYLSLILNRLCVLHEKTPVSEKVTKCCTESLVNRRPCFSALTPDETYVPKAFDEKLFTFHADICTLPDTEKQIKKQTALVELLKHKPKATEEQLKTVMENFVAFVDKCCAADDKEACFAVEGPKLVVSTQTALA
In the case of `C[C@@H]1NC(=O)[C@@H](Cc2ccccc2)NC(=O)[C@@]23C(=O)N[C@@H](Cc4ccccc4)C2[C@H](C)[C@@]2(C)O[C@H]2C3/C=C/C/C=C\CNC1=O` (stereo not given in full), the composite z-score is reported as 0.324.
In the case of `COc1cccc(C)c1NC(=O)O[C@H]1[C@H](OC(=O)Nc2ccc3c(c2)OCO3)[C@@H](OC(=O)Nc2ccc3c(c2)OCO3)[C@@H](OC)O[C@@H]1CO`, the composite z-score is reported as 0.48.
`C=C(COC)/C(=C/C[C@H](OC(=O)c1ccncc1)c1ccc(CO)o1)c1cnc2ccccc2c1` showed a composite z-score of -0.0377.
`CC(C)=C1C(=O)C(c2ccccc2)=C2CN3C(=O)N(CCc4ccccc4)C(=O)[C@]3(Cc3ccc(C(F)(F)F)cc3)[C@H]21` gave a composite z-score of 0.682.
For `CCCCNC(=O)c1ccc(C#CC(C)(C)C)c(OC(C)=O)c1`, the composite z-score was 0.691.
`C=CCC(OC(C)=O)[C@@H]1[C@@H](N(Cc2cccc3ccccc23)C(=O)Cc2ccc(OC)cc2)c2cc(OCCCO)ccc2N1C(=O)c1ccc(-c2ccccc2)cc1` (stereo not given in full) gave a composite z-score of 0.249.
Compound `COc1cc(NN2C(C(O)c3ccc(N(C)C)cc3)C=CC3C(=O)N(c4ccccc4)C(=O)C32)cc(OC)c1OC` (stereo not given) has a composite z-score of 0.353.
`CCCC[C@@H](O)C1=C(COC)C[C@H]2C(=O)N(C)C(=O)[C@H]2[C@H]1CO` gave a composite z-score of 0.277.
Compound `CC1CC/C=C\[C@H]2OC34C=CCN(c5ccc6ccccc6c5)C(=O)[C@H]3N(CCCO)C(=O)[C@@H]4C2C(=O)O1` (stereo not given in full) has a composite z-score of -0.132.
In the case of `CC(C)C(CO)N1C(=O)[C@@H]2[C@H]3C(=O)OCC=C[C@H]3OC23C=CCN(c2ccc(Cl)cc2)C(=O)[C@@H]13` (stereo not given in full), the composite z-score is reported as -1.26.
Compound `CCCN1C(=O)[C@@]2(Cc3ccccc31)N=C(c1ccc(OCCCO)cc1)O[C@H]2c1ccccc1` has a composite z-score of -0.324.
Compound `O=C(O)[C@@H]1[C@@H]2C(=O)N(c3ccccc3)C(=O)[C@@H]2C[C@@H]1Sc1ccccc1` has a composite z-score of -0.037.
For `COCCOC(=O)N1C(=O)[C@@]2(c3cc(C#CCNC(N)=O)ccc31)[C@H](C(N)=O)[C@H]1C(=O)O[C@H](c3ccccc3)[C@H](c3ccccc3)N1[C@@H]2c1ccccc1OCCO`, the composite z-score was 0.222.
`COC(=O)[C@@]1(Cc2ccc(OC)cc2)[C@H]2c3cc(C(=O)N4CCCC4)n(CCO)c3C[C@H]2CN1C(=O)c1ccccc1` showed a composite z-score of 0.245.
With `C[N+](C)(C)CCCCCCNC(=O)[C@@H]1C[C@@H]2C(=O)N3CCC[C@H]3C(=O)N2[C@@H]1c1ccc(O)cc1` the composite z-score was -0.245.
`O=C1O[C@@H](c2ccccc2)[C@@H](c2ccccc2)N2[C@@H](c3ccc(O)cc3)[C@]3(C(=O)Nc4ccc(C#CCCO)cc43)[C@@H](C(=O)N3CCN(c4ncccn4)CC3)[C@H]12` was tested, and the composite z-score was -0.777.
Work on `CC(C)c1ccc(NN2C(C(O)c3ccc(F)cc3)C=CC3C(=O)N(c4ccccc4)C(=O)C32)cc1` (stereo not given) yielded a composite z-score of 0.839.
Compound `C[N+](C)(C)CCCC[C@@H]1NC(=O)[C@@H]2C[C@H](C(=O)NCCCCCCN)[C@H](c3cccc(OCCO)c3)N2C1=O` has a composite z-score of 0.919.
Compound `Cc1ccc(S[C@]2(C(=O)NCC(F)(F)F)CC(=O)N(Cc3cc(C(F)(F)F)cc(C(F)(F)F)c3)[C@@H]2c2ccc(CO)cc2I)cc1` has a composite z-score of 0.803.
`C=C[C@H]1C(C(=O)OCC)=CC[C@@H](c2ccccc2)N1S(=O)(=O)c1ccc(C)cc1` showed a composite z-score of 0.644.
`CCCCN1CC=CC23O[C@@H]4/C=C\CCCOC(=O)C4[C@H]2C(=O)N(CCO)[C@@H]3C1=O` (stereo not given in full) was tested, and the composite z-score was 0.634.
Work on `CCCCN1CC=CC23O[C@@H]4/C=C\CCC(C)OC(=O)C4[C@H]2C(=O)N(CCCO)[C@@H]3C1=O` (stereo not given in full) yielded a composite z-score of -0.741.
Work on `O=C(NCc1ccc(F)cc1)[C@H]1C[C@H]2C(=O)NCC(=O)N2[C@H]1c1ccc(O)cc1` yielded a composite z-score of -0.447.
Compound `CCOC(=O)C[C@H]1[C@H](OC(=O)Cc2ccc3c(c2)OCO3)[C@@H](NC(=O)c2ccc3ccccc3n2)c2cc(OCCCO)ccc2N1C(=O)c1ccccc1` has a composite z-score of -0.233.
`COc1cc2c(cc1O)C(C1CC1)N(C)CC2` (stereo not given) gave a composite z-score of 0.789.
`COC(=O)C1=CC(CCCO)=CC(c2cccs2)N(Cc2cccc(OC(F)(F)F)c2)C=C1C(=O)OC` (stereo not given) showed a composite z-score of 0.935.
In the case of `COCCCNC(=O)[C@@]1(Sc2ccc(C)cc2)CC(=O)N(C2Cc3ccccc3C2)[C@@H]1c1ccc(CO)cc1`, the composite z-score is reported as 0.0753.
`CN(C)c1ccc(C(O)C2C=CC3C(=O)NC(=O)C3N2Nc2ccccn2)cc1` (stereo not given) was tested, and the composite z-score was 0.396.
`COc1ccccc1CN1C(=O)c2ccccc2[C@](Cc2ccccc2I)(C(=O)O)[C@@H]1c1ccc(CO)cc1` was tested, and the composite z-score was 0.76.
For `CC(C)N1CC=CC23O[C@@H]4C=CCCOC(=O)C4[C@H]2C(=O)N(CCCO)[C@@H]3C1=O` (stereo not given in full), the composite z-score was -0.682.
